Measurements published in PubChem BioAssay (NCI).
Compounds without any hit were thinned out: in the full panel of roughly 83,000, 20% have a hit.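 96-well plates, one dose, 48 hours. Percent growth reported; active if below 10.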 Values without a mark were called inactive. Activity calls are given as the source filed them.

How the values were obtained:
Assay in all cases: NCI-60 one-dose screen, 48 h (100 = growth as untreated, 0 = no growth, -100 = all killed)
Conditions in all cases: 10 µM unless noted
[1] = system: BT-549 breast
[2] = system: MDA-MB-435 melanoma
[3] = system: SW-620 colon
[4] = system: HCT-116 colon
[5] = system: HCC-2998 colon
[6] = system: KM12 colon
[7] = system: MCF7 breast

| SMILES | growth [1] | growth [2] | growth [3] | growth [4] | growth [5] | growth [6] | growth [7] |
| --- | --- | --- | --- | --- | --- | --- | --- |
| CN(CCOc1ccc(CC2SC(=O)NC2=O)cc1)c1ccccn1 (stereo not drawn) | 104% | 98.3% | 102% | 103% | 112% | 96.3% | – |
| CCCOc1ccc2c(c1)CC[C@@H]1[C@@H]2CC[C@@]2(C)[C@H]1CC[C@]2(C)O | – | 84.3% | 53.8% | 83.9% | 74.7% | – | 101% |
| CN(C)c1nc(-c2ccco2)n2nc(-c3ccco3)cc2n1 | 94.3% | – | 93.4% | 91.6% | 88.5% | 61.3% | 28.3% |
| Oc1ccccc1C=Nc1ccccc1N=Cc1ccccc1O.[Cu+2] | – | 56% | 83.4% | 57.9% | 74.2% | – | 27.6% |
| CCC[C@H](N[C@@H](C)C(=O)N1[C@H](C(=O)O)C[C@@H]2CCCC[C@@H]21)C(=O)OCC | 113% | 112% | 114% | 106% | 103% | 104% | – |
| O=C(O)C(=O)O | – | 96.4% | 112% | 101% | – | 102% | 98.4% |
| CN1CCCC1c1cccnc1 (stereo not drawn) | – | 119% | 108% | 104% | – | 104% | 97.1% |
| C[C@]12C[C@H](O)[C@H]3[C@@H](CCC4=CC(=O)CC[C@@]43C)[C@@H]1CC[C@@H]2C(=O)CO | – | 103% | 99.1% | 106% | – | 99.9% | 101% |
| O=C(c1nn(-c2ccc(Cl)cc2)cc1O)n1nc(C(F)(F)F)cc1-c1ccccc1 | – | 48.1% | 39.6% | 8.39% (active) | 43.2% | 50.8% | 44% |
| C=C(C)[C@@H]1C/C=C(/C=O)CC[C@@H]2O[C@@]2(C)CC/C=C(\C)CC1 | – | 107% | 115% | 105% | 126% | 122% | 106% |
| CC(C)(C)c1ccc(S(=O)(=O)O)s1 | – | 102% | 108% | 107% | 112% | 112% | 98% |
| CCOC(=O)C(C(C)=O)c1nc2sc3cc(Cl)ccc3n2c(=N)c1C#N (stereo not drawn) | – | 104% | 98.4% | 103% | 131% | 44.1% | 58.8% |
| Nc1cc(Cl)c(S(N)(=O)=O)cc1S(N)(=O)=O | – | 113% | 107% | 121% | – | 105% | 96.2% |
| CCCCCCC(C)(O)c1ccccc1 (stereo not drawn) | – | 106% | 107% | 109% | 102% | 107% | 97.4% |
| CCC(CCC(C)C1CCC2C3CC=C4CC(O)CCC4(C)C3CCC12C)C(C)C (stereo not drawn) (tested in a mixture with another compound) | – | 85% | 104% | 79% | -53.1% (active) | 91.4% | 95.8% |
| CCCCC1Nc2nc(SC)n(C)c(=O)c2CN(Cc2ccccc2)C1=O (stereo not drawn) | – | 99.4% | 107% | 97.3% | 94.3% | 105% | 100% |
| CCN(CC)CCOc1ccc(C2=C(c3ccccc3)CCc3cc(OC)ccc32)cc1 | – | -33.9% (active) | -59% (active) | 5.52% (active) | – | -18.4% (active) | -9.06% (active) |
| O=C1CC(C(F)(F)F)=NN1C(=O)c1nn(-c2ccc(Cl)cc2)cc1O | – | 95.3% | 97.1% | 74.1% | 89.7% | 79.9% | 102% |
| C[n+]1c2ccccc2c(Nc2ccc(N3CCCCC3)cc2)c2[nH]c3ccccc3c21 | – | -96.4% (active) | -90.8% (active) | -98.7% (active) | -96.1% (active) | -96.5% (active) | -74.6% (active) |
| O=c1[nH]c(=O)n(C2CC(O)C(CO)O2)cc1C(F)(F)F (stereo not drawn) | – | 47.8% | 52.7% | 39.4% | – | 51.8% | 23.6% |
| COc1ccc(/C=N\Nc2ccc([N+](=O)[O-])cn2)cc1OC | – | 72.9% | 61.5% | 17.1% | 99.7% | 44.1% | 74.7% |
| O=C(/C=C/c1cccnc1)/C=C/c1cccnc1 | – | -28.9% (active) | -68.6% (active) | -92.7% (active) | -70.6% (active) | -85.1% (active) | -39.4% (active) |

| SMILES | growth [1] | growth [2] | growth [3] | growth [4] | growth [5] | growth [6] | growth [7] |
| --- | --- | --- | --- | --- | --- | --- | --- |
| CCOc1ccccc1C(=O)OCC(=O)Nc1cccc(S(=O)(=O)N(C)C)c1 | – | 96.2% | 97% | 96.1% | 98.9% | 104% | 102% |
| C[n+]1c2ccccc2c(NC2CCNCC2)c2[nH]c3ccccc3c21 | – | 30.9% | 16.1% | 4.09% (active) | -7.7% (active) | -11.4% (active) | 1.07% (active) |
| O=C1NCC(Nc2ccc(Br)cc2Cl)C(=O)N1 (stereo not drawn) | – | 111% | 100% | 102% | 116% | 108% | 103% |
| Nc1nc(Cl)c2[nH]cnc2n1 | – | 102% | 105% | 104% | -51.2% (active) | 109% | 108% |
| CSC1=Nc2c(c(C)c(-c3ccccc3)n2CCCN2CCCCC2)C2=NC(=O)C[C@H](C)N12 | – | 26.3% | 61.5% | 42.9% | 60.7% | 2.35% (active) | 13.9% |
| C=CCOc1ccc2c(c1)CC[C@@H]1[C@@H]2CC[C@@]2(C)[C@H]1CC[C@]2(C)O | – | 86.9% | 64.3% | 94.4% | 94.8% | 58.2% | 117% |
| CCN(CC)CCCCNc1c2ccccc2[n+](C)c2c1[nH]c1ccccc12 | – | -77.1% (active) | -7.04% (active) | 0.472% (active) | -56.4% (active) | -12.9% (active) | -7.18% (active) |
| Cc1c(C(N)=O)sc2ncn(CC(=O)Nc3ccc(Cl)cc3)c(=O)c12 | – | 106% | 106% | 105% | 118% | 117% | 108% |
| CCN(CC)CCOc1ccccc1-n1c(C)ccc1-c1ccccc1 | – | 42.1% | 36.7% | – | 24.2% | 50.6% | 98.3% |
| NC(=O)c1ccccc1NC(=O)c1ccccc1Cl | – | 105% | 108% | 103% | 116% | 105% | 115% |
| C=C(C)[C@H]1CC/C(C)=C/CC[C@]2(C)O[C@H]2CC/C(COC(C)=O)=C\C1=O | – | 95.2% | 109% | 95% | 103% | 143% | 110% |
| O=C(O)c1ccccc1C(=O)OC1CCCC2CCCC21 (stereo not drawn) | – | 118% | 111% | 112% | 98.5% | 106% | 94.6% |
| CCOC(=O)C(Cc1ccccc1)(C(=O)OCC)C(Br)C(=O)c1ccccc1 (stereo not drawn) | – | 77.3% | 39.8% | 53.3% | 100% | 97.9% | 56.9% |
| COc1ccc(C2=NN(C(C)=O)C(c3cc(OC)c(OC)c(OC)c3)C2)cc1 (stereo not drawn) | – | 34.1% | 98% | 103% | 94.9% | 60.5% | 89.8% |
| COc1ccc(Cn2cc3c(c2-c2ccccc2)CCc2cncnc2-3)cc1 | – | 0.92% (active) | 27.5% | 27.2% | 53.1% | 26.6% | 39.4% |
| CC1=CSC2=NCCN12 | – | 111% | 102% | 111% | 108% | 109% | 96.6% |
| CC(=O)Nc1ccc2c(c1)Cc1c(F)c(F)c(F)c(F)c1-2 | – | 101% | 103% | 86.3% | – | 92.8% | 86.7% |
| CNc1ccc(CSc2ccc(Cl)cc2)cc1 | – | 87.3% | 109% | 91.3% | 118% | 111% | 96.2% |
| C[n+]1ccc(Nc2ccc(NC(=O)c3ccc(Nc4cc[n+](C)c5ccc(N)cc45)cc3)cc2)cc1 | – | 88.7% | 105% | 95% | -27.7% (active) | 109% | 96.2% |
| O=[N+]([O-])c1ccc(N/N=C/c2c(O)ccc3ccccc23)nc1 | – | 58.5% | 48.7% | 25.9% | 54.2% | 44.2% | 17.3% |
| CC(=O)NCCSC(=O)C(=O)SCCNC(C)=O | – | 106% | 116% | 110% | -45.3% (active) | 107% | 125% |
